A short description of assay [1]: qHTS of pediatric cancer cell lines to identify multiple opportunities for drug repurposing: Confirmatory screen for DAOY cells (AID 1347114). Also: nearly all actives have a fitted effect of over 65% in size. The procedure, abridged:
(§1)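 Viability measured as metabolically active cells via CellTiter-Glo luminescence following 48 hours of compound exposure, 11-point dilutions in confirmatory testing. 500-1,000 cells/well plated 5 hours before dosing; controls were DMSO and 2.3 µM bortezomib.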
In general terms: qHTS replaces the single test concentration by a dilution series.

Assay [2] can be described thus: qHTS of pediatric cancer cell lines to identify multiple opportunities for drug repurposing: Confirmatory screen for NB-EBc1 cells (AID 1347115).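 Also: cells exposed to compound for 48 h before the viability read; nearly all actives have a fitted effect of over 45% in size.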 The gist of the method:
(§2)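 Viability after 48 h compound treatment at 37C, 500-1,000 cells/well, read as ATP luminescence with CellTiter-Glo. Primary screens used 11-point (MIPE, 0.78 nM-46 µM) or 8-point (NPC, 0.59 nM-46 µM) final concentrations; follow-up screens used 11-point dilutions.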

Assay [3] is described as follows: qHTS of pediatric cancer cell lines to identify multiple opportunities for drug repurposing: Confirmatory screen for SJ-GBM2 cells (AID 1347116). Also: nearly all actives have a fitted effect of over 60% in size. The gist of the method:
as §1

A short description of assay [4]: qHTS of pediatric cancer cell lines to identify multiple opportunities for drug repurposing: Confirmatory screen for BT-37 cells (AID 1347117). Also: nearly all actives have a fitted effect of over 55% in size. The gist of the method:
as §2

The nature of assay [5]: qHTS of pediatric cancer cell lines to identify multiple opportunities for drug repurposing: Confirmatory screen for TC32 cells (AID 1347118).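 Also: cells exposed to compound for 48 h before the read; nearly all actives have a fitted effect of over 65% in size.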 The gist of the method: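 TC32 cells, 500-1,000/well in growth medium, compound-treated 48 h at 37 °C; viability from CellTiter-Glo luminescence. Primary screen: MIPE 11-point (0.78 nM–46 µM final), NPC 8-point (0.59 nM–46 µM final); confirmatory at 11-point dilutions.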

Assay [6] is described as follows: qHTS of pediatric cancer cell lines to identify multiple opportunities for drug repurposing: Confirmatory screen for MG 63 (6-TG R) cells (AID 1347119). Also: nearly all actives have a fitted effect of over 55% in size. The procedure, abridged: as §2
A short description of assay [7]: qHTS of pediatric cancer cell lines to identify multiple opportunities for drug repurposing: Confirmatory screen for RD cells (AID 1347124).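 Also: cells exposed to compound for 48 h before viability readout; nearly all actives have a fitted effect of over 65% in size.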 The gist of the method: as §2
A short description of assay [8]: qHTS of pediatric cancer cell lines to identify multiple opportunities for drug repurposing: Confirmatory screen for Rh18 cells (AID 1347125). Also: nearly all actives have a fitted effect of over 55% in size. The gist of the method: as §2
Assay [9] in a line: qHTS of pediatric cancer cell lines to identify multiple opportunities for drug repurposing: Confirmatory screen for Rh30 cells (AID 1347126). Also: nearly all actives have a fitted effect of over 55% in size. The gist of the method:
as §2

The nature of assay [10]: qHTS of pediatric cancer cell lines to identify multiple opportunities for drug repurposing: Confirmatory screen for control Hh wild type fibroblast cells (AID 1347121). Also: nearly all actives have a fitted effect of over 70% in size. The gist of the method: as §2

SMILES strings stand for the structures. Results filed as inconclusive are left out. The source made the active and inactive calls. Calls follow the shape of the dose curve; as a rule, active = well fitted curve in the direction sought with a large enough effect; inconclusive = small, poorly fitted or top-dose-only effect, or another doubt; inactive = no such curve, though single readings can be large; an effect the other way counts as inactive or inconclusive.
Potency is read from the fitted curve at half-maximal effect.

On to `CN(C)C1CCN(C(=O)c2ccc(NC(=O)Nc3nc(N4CCOCC4)nc(N4CCOCC4)n3)cc2)CC1`, for which the Potency in [1] was 14.7 µM (active); in [2], 16.5 µM (active); in assay [3], 1.47 µM (active); in assay [4] it was 0.147 µM (active); in [5] it was 0.0657 µM (active); in [6], 0.233 µM (active). The Potency in assay [7] and in [8] was 0.293 µM (active) throughout. The Potency entry in assay [9] is “inactive”.
For `COc1cccc(-c2cc(=O)c3ccccc3o2)c1N`, the Potency entry in assay [1], in assay [2], in [4], in assay [6], in assay [10] and in assay [8] was “inactive” throughout. The Potency in assay [5] was 20.8 µM (active); in assay [7], 0.465 µM (active).
Take `O=C1C(Cl)=C(NCCN2CCOCC2)C(=O)c2ncccc21`: the Potency in [1] was 7.37 µM (active); in assay [2] it was 5.85 µM (active); in [3], 14.7 µM (active); in assay [4] it was 1.47 µM (active); in [5], 1.04 µM (active); in assay [6], 1.04 µM (active). For the same compound, the Potency in assay [10] was 20.8 µM (active); in assay [7] it was 1.17 µM (active); in [8], 3.29 µM (active); in assay [9] it was 7.37 µM (active).
As for `CCCCCCCCCCCC1=C(O)C(=O)C=C(O)C1=O`, the Potency entry in assay [1], in [2], in assay [3], in [4], in [6] and in [10] was “inactive” each time. The Potency entry in assay [7], in assay [8] and in [9] was “inactive” throughout. Besides, in assay [5], the Potency was 10.4 µM (active).
For `CO[C@H]1C[C@@H]2CC[C@@H](C)[C@@](O)(O2)C(=O)C(=O)N2CCCC[C@@H]2C(=O)O[C@H]([C@H](C)C[C@@H]2CC[C@H](OP(C)(C)=O)[C@H](OC)C2)CC(=O)[C@H](C)C=C(C)[C@@H](O)[C@@H](OC)C(=O)[C@H](C)C[C@H](C)C=CC=CC=C1C`, the Potency in [5] is 10.4 µM (active); in assay [9], 18.5 µM (active). Further, the Potency entry in assay [10] and in assay [8] was “inactive” throughout.
For `CN[C@@H](C)C(=O)N[C@H]1CN(C(=O)CC(C)C)CC[C@H]2CC[C@@H](C(=O)NC(c3ccccc3)c3ccccc3)N2C1=O`, the Potency entry in [2], in [3], in [6], in [10], in [7] and in assay [8] was “inactive” in each case. Also, in assay [9], the Potency result is “inactive”. Moreover, the Potency in assay [5] is 8.27 µM (active).
Regarding `CC[C@@H]1C=C(C)C[C@H](C)C[C@H](OC)[C@H]2O[C@@](O)(C(=O)C(=O)N3CCCC[C@@H]3C(=O)O[C@H](C(C)=C[C@@H]3CC[C@H](Cl)[C@H](OC)C3)[C@H](C)[C@@H](O)CC1=O)[C@H](C)C[C@H]2OC`, the values for the Potency in assay [2] and in assay [5] were 23.3 µM (active) and 18.5 µM (active), respectively. Further, the Potency entry in assay [10] and in assay [7] was “inactive” each time.
Take `CO[C@H]1C=CC=C(C)C(=O)NC2=CC(=O)C(NCCN(C)C)=C(C[C@@H](C)C[C@H](OC)[C@@H](O)[C@@H](C)C=C(C)[C@@H]1OC(N)=O)C2=O`: the Potency was 18.5 µM (active) in [1], 1.17 µM (active) in assay [4], 1.85 µM (active) in assay [8] and 3.29 µM (active) in assay [9]. Further, the Potency result in [3], in assay [6], in assay [10] and in [7] was “inactive” each time.
With `COc1ccc(-c2nc(N3CCOCC3)c3sc(CN(C)c4ncc(C(=O)NO)cn4)cc3n2)cn1`, the Potency in [1] was 1.04 µM (active); in [6], 0.928 µM (active); in assay [7], 2.33 µM (active); in assay [8], 1.17 µM (active); in assay [9], 4.14 µM (active).
For `O=C(O)CCC1CCC(c2cc(F)ccc2F)(S(=O)(=O)c2ccc(Cl)cc2)CC1` (stereo not given), the Potency result in assay [2], in assay [3], in assay [6], in assay [10] and in [7] was “inactive” each time. Also, the results for the Potency in [4], in assay [5] and in [8] were 16.5 µM (active), 20.8 µM (active) and 29.3 µM (active), respectively.
Regarding `Cc1cc(OCCCc2c(C(=O)O)n(Cc3cccnc3)c3c(-c4c(COc5ccc(N6CCN([S+](C)(=O)[O-])CC6)cc5)nn(C)c4C)cccc23)cc(C)c1Cl`, the Potency entry in assay [2] was “inactive”. In assay [4], the Potency is 18.5 µM (active).
On to `CC1(C)O[C@H]2C[C@@H]3[C@H]4CCC5=CC(=O)C=C[C@]5(C)[C@@]4(F)[C@@H](O)C[C@]3(C)[C@]2(C(=O)CO)O1`, for which the Potency entry in assay [1], in [3], in assay [4], in assay [6], in assay [7] and in [8] was “inactive” throughout. Further, the Potency result in assay [9] is “inactive”.
In the case of `Cc1[nH]c(C=C2C(=O)Nc3ccc(S(=O)(=O)Cc4c(Cl)cccc4Cl)cc32)c(C)c1C(=O)N1CCC[C@H]1CN1CCCC1`, the Potency result in assay [2] was “inactive”. In addition, the Potency in [4] was 18.5 µM (active); in assay [5] it was 11.7 µM (active); in assay [6], 32.9 µM (active); in [10], 32.9 µM (active); in assay [8], 26.1 µM (active).
On to `CC[C@]1(O)C[C@@H]2CN(CCc3c([nH]c4ccccc34)[C@@](C(=O)OC)(c3cc4c(cc3OC)N(C=O)[C@@H]3C45CCN4CC=C[C@](CC)([C@H]45)[C@@H](OC(C)=O)[C@]3(O)C(=O)OC)C2)C1` (stereo not given in full), for which the Potency result in [2], in [4], in [6], in assay [10], in [7] and in assay [8] was “inactive” each time.

Source of the values: PubChem BioAssay (NCATS).
